Measurements taken from PubChem BioAssay (NCI).
About 83,000 compounds went through this panel and 20% of them were active in at least one assay; those are over-represented in the sample as a whole.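 For each line, cells grew in 96-well plates with the test compound present at a single concentration for 48 hours.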 Unmarked numbers belong to inactive results. Calls of active or inactive are those of the source. How the source made its calls: active means growth percent below 10; inactive means the rest.

Tested on: HL-60(TB) leukemia
Assay: NCI-60 one-dose screen, 48 h (100 = growth as untreated, 0 = no growth, -100 = all killed)
Details: 10 µM unless noted

With `Clc1ccc(Nc2nccc(Nc3ccc4[nH]ncc4c3)n2)cc1` as the compound, how does the growth read?
The growth was 51.5%.

For `Cc1c(Cl)cccc1NC(=O)c1sc2nc3c(cc2c1N)CCCC3`, which growth is on record?
The growth was 5.57% (active).

`S=C(c1ccccc1)N1CCN(c2cccc(Cl)c2)CC1` was tested. Which growth did it give?
The growth was 90.5%.

How did the growth turn out when `Clc1ccc2c(c1)N(CCCN1CCCC1)c1ccccc1S2` was run?
Its growth is 17.1%.

Which growth does the source give for `Cc1cc2c3c(cccc3c1)C(=O)c1ccccc1-2` here?
The growth was 101%.

With `C/C=C(\C)C(=O)N[C@H]1C(O)C[C@]2(C)C3CC[C@@]4(C)C(CC[C@@H]4C(C)N(C)C)C3CCC2C1O` (stereo not given in full) as the compound, how does the growth read?
Its growth is 5.7% (active).

For `COc1cc(COC(=O)CCCCC[P+](c2ccccc2)(c2ccccc2)c2ccccc2)c(OC)c2c1OCO2`, which growth is on record?
Its growth is -9.81% (active).

With `CCCCCCCCCCN=C(N)N=C(N)N` as the compound, how does the growth read?
The growth was 1.55% (active).

Which growth does the source give for `CCCCCCCCCCCCCCCCOc1ccc(S(=O)(=O)N(C)C)cc1[N+](=O)[O-]` here?
The growth was 110%.

With `Cc1ncc(C(=O)Nc2ccc(CN3CCN(C)CC3)c(C(F)(F)F)c2)cc1C#Cc1c(N)ncc2ccc(F)cc12` as the compound, how does the growth read?
The growth was 9.43% (active).

With `N#Cc1cnn(C(=O)c2nn(-c3ccc(Cl)cc3)cc2O)c1N` as the compound, how does the growth read?
Its growth is -50.1% (active).

Which growth does the source give for `COc1ccc2c(c1)/C(=N/c1n[nH]c(=S)s1)C(=O)N2` here?
The growth was 61.6%.

For `c1ccc(-c2nc3ccccc3[nH]2)c(OCCCCCOc2ccccc2-c2nc3ccccc3[nH]2)c1`, which growth is on record?
The growth was 22%.

For `O=C1/C(=C/c2ccccc2O)N=C2SCCCN12`, which growth is on record?
Its growth is 108%.

For `C[C@@H]1CC2C3C[C@H](F)C4=CC(=O)C=C[C@]4(C)[C@@]3(F)[C@@H](O)C[C@]2(C)[C@@]1(O)C(=O)CO` (stereo not given in full), which growth is on record?
Its growth is 99.1%.

`Cn1cc(-c2csc(-c3cn(CCOC(N)=O)c4ccccc34)n2)c2cccnc21` was tested. Which growth did it give?
The growth was 86.9%.

Which growth does the source give for `COC(=O)CCCCCn1c2ccccc2c2c3c(c4c5ccccc5[nH]c4c21)C(=O)N(O)C3=O` here?
Its growth is 19.1%.

With `Cc1cc2nc(CO)[nH]c2cc1C` as the compound, how does the growth read?
The growth was 89.7%.

For `NS(=O)(=O)c1ccc(-n2nc(-c3ccccc3)ccc2=O)cc1`, which growth is on record?
The growth was 89.9%.

Which growth does the source give for `CCOC(=O)c1cocc1C(=O)O` here?
Its growth is 80.9%.

`O=C(NCOC(O)C(Cl)(Cl)Cl)NCOC(O)C(Cl)(Cl)Cl` (stereo not given) was tested. Which growth did it give?
The growth was 0.027% (active).

Which growth does the source give for `COCCOCCCl` here?
Its growth is 110%.

With `COc1ccc(CN2c3ccccc3CCc3ccccc32)cc1F` as the compound, how does the growth read?
The growth was -25.7% (active).

With `CC(C)(c1ccc(OCC(O)CNCc2ccco2)cc1)c1ccc(OCC(O)CNCc2ccco2)cc1` (stereo not given) as the compound, how does the growth read?
The growth was 63.9%.

With `Oc1ccc(-c2nc3ccccc3s2)cc1CN(Cc1ccccn1)Cc1ccccn1` as the compound, how does the growth read?
Its growth is 1.27% (active).

How did the growth turn out when `Cc1ccc2c(c1)CC(O)CC1C(=O)N(CCO)CC(=O)N21` (stereo not given) was run?
Its growth is 96.9%.

Which growth does the source give for `CC(C)NC(=O)OCc1c(COC(=O)NC(C)C)c(-c2ccc(Cl)c(Cl)c2)n2c1SCC2` here?
The growth was 7.43% (active).

With `CCOc1ccc(S(=O)(=O)Nc2ccc3c(c2)N(S(=O)(=O)CC)CCC3)cc1` as the compound, how does the growth read?
Its growth is 77.1%.

How did the growth turn out when `CCN(CC)c1ccc2cc(C(Nc3ccc(Br)c(C(F)(F)F)c3)c3nnnn3C(C)(C)C)c(=O)oc2c1` (stereo not given) was run?
The growth was 93%.

With `CCOCc1nc2ccccc2c(=O)[nH]1` as the compound, how does the growth read?
The growth was 107%.

`c1nc(N2CCOCC2)c2[nH]ccc2n1` was tested. Which growth did it give?
The growth was 90.2%.

Which growth does the source give for `COC(=O)CCc1cc(O)c2c(c1)[C@@H](C(=O)OC)[C@H](c1ccc(O)c(O)c1)O2` here?
The growth was 9.9% (active).

With `CN1C(=O)N(C)C2C1NN=c1s/c(=C\c3ccc(C(F)(F)F)cc3)c(=O)n12` (stereo not given) as the compound, how does the growth read?
Its growth is -6.25% (active).

`Cc1c2cnccc2c(C)c2c1c1cc(CO)ccc1n2C` was tested. Which growth did it give?
The growth was -20% (active).

For `COC(=O)Nc1nc2ccc(C(=O)c3cccc(I)c3)cc2[nH]1`, which growth is on record?
The growth was -41.7% (active).

How did the growth turn out when `CCCc1cc(C(N)=S)ccn1` was run?
Its growth is 103%.

With `O=CN1N=C(c2cccc(Nc3ccnc4cc(Cl)ccc34)c2)CC1c1ccccc1` (stereo not given) as the compound, how does the growth read?
The growth was -1.22% (active).

For `COc1ccc(-c2nc(NCCO)[nH]c(=O)c2C#N)cc1`, which growth is on record?
The growth was 103%.

Which growth does the source give for `C/C(=C(/c1ccc(Cl)cc1)c1ccc(OCCN2CCCCCC2)cc1)c1ccccc1` here?
The growth was 63.6%.

Which growth does the source give for `COc1cc(-c2cccc([N+](=O)[O-])c2)c(-c2nc(-c3ccccc3)c(-c3ccccc3)n2C2CC2)cc1OC` here?
Its growth is 9.63% (active).
